Measurements published in PubChem BioAssay (NCATS).
Inconclusive results are not listed. Active and inactive are the calls of the source. Calls follow the shape of the dose curve; as a rule, active = well fitted curve in the direction sought with a large enough effect; inconclusive = small, poorly fitted or top-dose-only effect, or another doubt; inactive = no such curve, though single readings can be large; an effect the other way counts as inactive or inconclusive.

Legend:
[1] = Primary qHTS for inhibitors of nuclear receptor binding SET domain protein 2 (NSD2) in an isogenic RCH-ACV NSD2 p.E1099K mutant (9B) (AID 1645876); details: RCH-ACV NSD2 E1099K (9B) viability, CellTiter-Glo, 72 h; series mostly up to 44.9 µM
[2] = Primary qHTS for inhibitors of nuclear receptor binding SET domain protein 2 (NSD2) in an RCH-ACV wild type WT cells (2C) (AID 1645877); details: RCH-ACV (leukaemia line) NSD2 WT (2C) viability, CellTiter-Glo, 72 h; series mostly up to 44.9 µM
Also: nearly all actives have a fitted effect of over 70% in size.
Potency is read from the fitted curve at half-maximal effect.

For COc1cc(F)c(F)c(Nc2ccc(I)cc2F)c1NS(=O)(=O)C1(CC(O)CO)CC1 (stereo not drawn), the Potency [1] was 18.3 µM (active) and the Potency [2] was 25.8 µM (active).

With COC(=O)C1=COC(O[C@@H]2O[C@H](CO[C@@H]3O[C@H](COC(=O)/C=C\c4ccc(O)cc4)[C@@H](O)[C@H](O)[C@H]3O)[C@@H](O)[C@H](O)[C@H]2O)C2C(CO)=CCC12 (stereo partly drawn) the Potency [1] was “inactive” and the Potency [2] was “inactive”.

In the case of CCCOc1ccc(CCc2nc3cc(-c4c(C)noc4C)ccc3n2CCN2CCOCC2)cc1, the Potency [1] is reported as 8.33 µM (active) and the Potency [2] is reported as 8.33 µM (active).

For C=C1C(=O)O[C@@H]2C[C@]3(C)[C@@H](CCC(C)O)[C@@H]3C[C@H]12 (stereo partly drawn), the Potency [1] was 18.3 µM (active) and the Potency [2] was 14.5 µM (active).

In the case of COc1cccc(-c2cc(F)ccc2C2Cc3nc(N)nc(C)c3C(=O)N2)n1 (stereo not drawn), the Potency [1] is reported as 0.0525 µM (active) and the Potency [2] is reported as 0.059 µM (active).

For CN1C(=O)c2sccc2N(C)c2nc(Nc3ccc(S(N)(=O)=O)cc3)ncc21, the Potency [1] was 1.05 µM (active) and the Potency [2] was 0.59 µM (active).

In the case of CC[C@H]1OC(=O)[C@H](C)[C@@H](O[C@H]2C[C@@](C)(OC)[C@@H](O)[C@H](C)O2)[C@H](C)[C@@H](O[C@H]2O[C@H](C)C[C@H](N(C)C)[C@H]2O)[C@](C)(O)C[C@@H](C)C(=O)[C@H](C)[C@@H](O)[C@]1(C)O, the Potency [1] is reported as “inactive” and the Potency [2] is reported as “inactive”.

In the case of Cc1cc(F)c(C(=O)Nc2cccc(-c3nncn3C(C)C)n2)cc1-n1cnc(C2CC2)c1, the Potency [1] is reported as 11.8 µM (active) and the Potency [2] is reported as 9.34 µM (active).

With CC1(C)CC[C@]23CO[C@@]4(CCC5[C@@]6(C)CC[C@H](O[C@@H]7OC[C@H](O[C@@H]8O[C@H](CO)[C@@H](O)[C@H](O)[C@H]8O[C@@H]8OC[C@@H](O)[C@H](O)[C@H]8O)[C@H](O)[C@H]7O[C@@H]7O[C@H](CO)[C@@H](O)[C@H](O)[C@H]7O)[C@@](C)(CO)C6CC[C@@]5(C)[C@]4(C)C[C@H]2O)[C@@H]3C1 (stereo partly drawn) the Potency [1] was 1.54 µM (active) and the Potency [2] was 2.75 µM (active).
